# The panel holds about 83,000 compounds, 20% with a hit somewhere; the sample as a whole holds those more often.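 Cells were grown in 96-well plates and exposed to the test compound at a single concentration for 48 hours; results are reported as percent growth, with values below 10 considered active.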 Unmarked numbers belong to inactive results. Calls of active or inactive are those of the source.
# Key:
# Experiment in all cases: NCI-60 one-dose screen, 48 h (100 = growth as untreated, 0 = no growth, -100 = all killed)
# SR leukemia = conditions: 10 µM unless noted
# RPMI-8226 leukemia = conditions: 10 µM
# OVCAR-8 ovarian = conditions: 10 µM unless noted
# OVCAR-5 ovarian = conditions: 10 µM unless noted
# OVCAR-4 ovarian = conditions: 10 µM unless noted
# SK-OV-3 ovarian = conditions: 10 µM
# IGROV1 ovarian = conditions: 10 µM unless noted
# OVCAR-3 ovarian = conditions: 10 µM unless noted
# HS 578T breast = conditions: 10 µM unless noted
# NCI/ADR-RES ovarian = conditions: 10 µM unless noted
# T-47D breast = conditions: 10 µM
# BT-549 breast = conditions: 10 µM unless noted
# MDA-MB-435 melanoma = conditions: 10 µM unless noted
# SW-620 colon = conditions: 10 µM unless noted
# HCT-116 colon = conditions: 10 µM unless noted
# KM12 colon = conditions: 10 µM unless noted
# MCF7 breast = conditions: 10 µM unless noted
# HCC-2998 colon = conditions: 10 µM unless noted
Compound,growth (SR leukemia),growth (RPMI-8226 leukemia),growth (OVCAR-8 ovarian),growth (OVCAR-5 ovarian),growth (OVCAR-4 ovarian),growth (SK-OV-3 ovarian),growth (IGROV1 ovarian),growth (OVCAR-3 ovarian),growth (HS 578T breast),growth (NCI/ADR-RES ovarian),growth (T-47D breast),growth (BT-549 breast),growth (MDA-MB-435 melanoma),growth (SW-620 colon),growth (HCT-116 colon),growth (KM12 colon),growth (MCF7 breast),growth (HCC-2998 colon)
O=C(Nc1ccccc1)Oc1cccc2cccnc12,48.2%,76.2%,74.4%,92.9%,76.8%,112%,20.4%,-19.4% (active),116%,78.5%,31.5%,102%,97%,48.2%,1.27% (active),108%,,
COc1ccc(-n2ncc3c2ccc2cc(S(=O)(=O)c4ccccc4)c(=O)n(C)c23)cc1,86.1%,85.4%,65.4%,98.4%,6.65% (active),83.5%,109%,91.1%,49.5%,77.3%,90.6%,67.8%,,97.5%,78.3%,88.8%,91%,102%
Cc1ccc2nc(NC(=O)CSC(=S)N3CCN(C)CC3)sc2c1,138%,106%,75.6%,105%,100%,108%,86.7%,120%,114%,89%,105%,97.4%,101%,106%,97.2%,111%,93%,
Cc1ccc(-c2c3c(N)c4c(nc3nc3c2c(C)nn3-c2ccccc2)CCCC4)cc1,-4.06% (active),94.1%,98.1%,101%,96%,99.9%,98.6%,116%,105%,106%,92.6%,109%,,97.1%,90.2%,105%,94.2%,107%
O=C1OCC2=C1C(c1ccc3c(c1)OCO3)CC(=O)N2c1cccc(Cl)c1 (stereo not drawn),98.6%,90.1%,102%,106%,93.5%,97.5%,104%,109%,94.5%,98.9%,103%,126%,100%,105%,114%,101%,86.7%,
O=C1/C(=C/c2ccc(F)cc2)CN(Cc2cn(CCNc3ccnc4cc(Cl)ccc34)nn2)C/C1=C\c1ccc(F)cc1,-23.7% (active),-31% (active),-5.64% (active),-57.6% (active),23.3%,-27.1% (active),0.407% (active),-39.7% (active),18.2%,4.23% (active),-31.2% (active),-91.1% (active),,-70.5% (active),-84.5% (active),-71.4% (active),-79.6% (active),-92.1% (active)
Cc1ccc(S(=O)(=O)N(c2ccc(Cl)cc2)c2ccc(Br)cc2C(=O)O)cc1,104%,108%,101%,101%,116%,112%,109%,120%,102%,115%,,134%,107%,104%,113%,108%,104%,115%
Cc1nn(CC(=O)O)c2c1C(=O)CC(C)(C)C2,89.1%,99.2%,104%,91.2%,101%,101%,94.1%,110%,102%,99.5%,104%,104%,,117%,92.3%,109%,102%,98.9%
COc1ccc(NC(=O)COc2ccccc2)c(C(N)=O)c1,24.5%,11.9%,35.2%,43.6%,87.7%,4.18% (active),46%,0.699% (active),27.9%,5.8% (active),,55.9%,-70% (active),27.1%,25.9%,25.2%,23.8%,46.5%
NC(=O)c1cc(I)ccc1NC(=O)COc1ccc(Cl)cc1Cl,40.9%,96.3%,102%,103%,114%,90.5%,89.3%,103%,106%,82.3%,,77.6%,14.9%,79.6%,90.7%,67.8%,72.2%,95.3%
Cn1c2ccccc2c2nn(C(=O)c3ccccc3)c(=O)nc21,93.7%,98.7%,117%,101%,125%,116%,101%,122%,105%,110%,,114%,105%,100%,109%,106%,101%,107%
COc1cc(C2C3=C(COC3=O)N(CCO)c3cc4c(cc32)OCO4)cc(OC)c1O (stereo not drawn),21.5%,21.8%,42.8%,72%,48.3%,31.8%,36%,-25.9% (active),3.31% (active),73.3%,35.3%,59.9%,,14.8%,16.7%,20.9%,19.6%,28.4%
O=[N+]([O-])c1ccc(C=C2C(Cl)=C(Cl)C(Cl)=C2Cl)cc1,-1.36% (active),11.4%,22.4%,112%,54.5%,115%,,-17% (active),-13.4% (active),,47.8%,97.7%,76.1%,-59.9% (active),-11% (active),73.7%,34.8%,
Clc1ccc2c(N3CCN(c4ccnc(NC5CCCCC5)n4)CC3)ccnc2c1,-36% (active),2.01% (active),56.6%,80.8%,42.3%,62.7%,,53.4%,67.7%,,26.1%,71.1%,42.7%,33.7%,4.29% (active),35.5%,26.5%,29.2%
CCCCc1ccc(NC(=O)C(F)(F)F)cc1,86.4%,91.4%,95.1%,99.6%,114%,109%,113%,106%,,,87.1%,87.7%,102%,101%,106%,97.3%,108%,106%
CCN(CC)CCCNc1ccc(C)c2sc3ccccc3c(=O)c12,-11.8% (active),15.4%,43.2%,56.4%,64.8%,56.2%,51.9%,68.5%,,58.4%,43.7%,76.5%,-85.7% (active),,17.5%,33.2%,-67.1% (active),-49.2% (active)
C=C[C@H]1C[C@@H]2C[C@@H]3[C@H]4C/C=C\C(=O)NCCCC5NC(=O)C(=C(O)/C=C/[C@@H]4CC(=O)[C@H]3[C@@H]2[C@H]1C)C5=O (stereo partly drawn),-55.9% (active),-54.5% (active),-84.7% (active),-92.7% (active),-78.1% (active),-100% (active),-62.8% (active),-95.3% (active),,-73.4% (active),-53.5% (active),,-19.2% (active),-58.2% (active),,-17.4% (active),-63.8% (active),-30% (active)
COc1ccc(/C=C2\CN(Cc3cn(CCCNc4ccnc5cc(Cl)ccc45)nn3)C/C(=C\c3ccc(OC)c(OC)c3)C2=O)cc1OC,-11.8% (active),-35.5% (active),6.8% (active),2.05% (active),21.3%,36.5%,31.7%,12.7%,34%,,49.5%,-56.1% (active),-28.9% (active),-16.7% (active),-64.6% (active),-64% (active),36.9%,-87% (active)
